The target of one test is Hexose transporter 1 (Plasmodium falciparum) (UniProt O97467). Nature of the test: ST_JUDE_LEISH: Cytotoxicity at 2uM final concentration against transgenic Leishmania Mexicana promastigotes LmPfHT that are glucose transport deficient and complemented with the Plasmodium falciparum hexose transporter. Activity is measured by DNA content using SYBR green in vitro. The test is classed as functional.
As a reminder, the inhibition is the relative decrease from the control value, in per cent. Take `CC(=O)Nc1nc(C(=O)Nc2ccc(-c3ccc(-c4nc5cccc(C)c5[nH]4)cc3)cc2)cs1`: the inhibition worked out at 9.18%.

Consider `COc1ccc2nccc([C@@H](O)CN3CCC(NC(=O)/C=C/c4ccc5[nH]c(=O)ccc5c4)CC3)c2c1`, for which the inhibition was found to be 1.78%.

For `COc1ccc(CNC2CCCC2)cc1-c1ccc(S(=O)(=O)NCCN2CCCC2)s1`, the inhibition is 2.89%.

`COc1ccc2[nH]ccc(=NN=Cc3ccccc3Cl)c2c1`: the inhibition came out at 12.6%.

For `CCCCCCCCNCC(O)c1cc(-c2ccc(Cl)cc2)nc2cc(C)ccc12` (stereo not given), the inhibition was -0.38%.

In the case of `CC1(C)NC(N)=NC(=N)N1OCCCc1cccc(C(F)(F)F)c1`, the inhibition was -0.35%.

Turning to `CC(=O)c1cccc2c(NC(=O)Nc3ccc4nccc(N5CCN(C)CC5)c4c3)cccc12`, the inhibition worked out at 6.04%.

In the case of `CC(Cc1ccc(CN2CCN(Cc3ccccc3)CC2)cc1)NCC(O)c1cccc(C(F)(F)F)c1` (stereo not given), the inhibition amounted to 4.18%.

In the case of `COc1ccc2nc3cc(Cl)ccc3c(NCCCN3CCNCC3)c2c1`, the inhibition came to 3.25%.

Take `COc1ccc(NC(=O)[C@H](Cc2ccccc2)Nc2cc(C)nc(NCCN3CCCC3)n2)cc1`: the inhibition was 9.21%.

For `CS(=O)(=O)N(c1ccccc1)c1cc(C(=O)N[C@@H](Cc2ccccc2)[C@H](O)CNC2CCCCC2)cc(N2CCCC2=O)c1`, the inhibition stood at 1.63%.

In the case of `COc1ccc(NCCCNc2ccnc3ccccc23)cc1`, the inhibition came out at 4.48%.

Regarding `Fc1ccc2[nH]c(-c3cccc(-c4ccc(CN5CCN(c6cnccn6)CC5)cc4)c3)nc2c1`, the inhibition is 12.5%.

For `CC(=O)N1N=C(c2ccc(Cl)cc2)Sc2c1nc(C1CCCCC1)n2C(C)=O`, the inhibition was 0.1%.

For `CCN(CC)CCN(Cc1ccc(-c2ccc(C(F)(F)F)cc2)cc1)C(=O)Cn1c(CCc2cc(F)cc(F)c2F)nc(=O)c2ccccc21`, the inhibition turned out to be 0.76%.

On to `CC(=O)Nc1ccc(C(=O)Nc2ccc(-c3cccc(-c4nc5cc(C(F)(F)F)ccc5[nH]4)c3)cc2)cn1`, for which the inhibition was 0.25%.

On to `O=C(Nc1cccc(F)c1)N1CCC(CN2CCOC(c3ccccc3)(c3ccccc3)C2)CC1`, for which the inhibition turned out to be 4.01%.

Turning to `O=C(Nc1ccc(OC2CCN(Cc3ccccc3)C2)c(Cl)c1)c1ccsc1` (stereo not given), the inhibition worked out at 2.26%.

Turning to `Cc1cc(-c2ccc(S(=O)(=O)Nc3cc4c(cc3OC(C)C)CCN(C)CC4)cc2)ccc1Cl`, the inhibition is -1.99%.

Regarding `Cc1cc(O)c(-c2ccc(S(=O)(=O)c3ccc(Cl)cc3)cc2)c(C)n1`, the inhibition was 0.81%.

For the compound `OC1CCCN(Cc2ccc(-c3ccc(-c4nc5cc(F)ccc5[nH]4)s3)cc2)C1` (stereo not given), the inhibition stood at 2.51%.

As for `COc1ccc(CNC2CCN(C)CC2)cc1-c1ccc(S(=O)(=O)NCCc2ccccn2)c(C)c1`, the inhibition is 1.98%.

Turning to `O=C(NC1CCN(CC2(c3ccccc3)CCCC2)CC1)c1n[nH]cc1Cl`, the inhibition stood at 0.32%.

As for `CNc1nc(N/N=C/c2cc3c(cc2[N+](=O)[O-])OCO3)nc(Nc2cccc(C(F)(F)F)c2)n1`, the inhibition amounted to 5.94%.

As for `CCCC(=O)Nc1ccc(OCCCN(Cc2ccccc2OC(F)(F)F)c2ccc(C#N)c(C(F)(F)F)c2)cc1`, the inhibition was determined as 9.22%.

As for `Cn1nccc1C(=O)NCCNCc1cccc(-c2ccc(-c3nc4cc(C(F)(F)F)ccc4[nH]3)cc2)c1`, the inhibition is -1.43%.

For `CN1CCN(c2ccnc3cc4c(cc23)N(Cc2ccccc2)CC4)CC1`, the inhibition is -0.13%.

On to `CCCCc1cc(NCC)nc(Nc2ccc(F)cc2)n1`, for which the inhibition came out at 10.4%.

As for `COC(=O)Nc1cc(C(F)(F)F)ccc1N1CCC(CNS(=O)(=O)c2ccc(OC)cc2)CC1`, the inhibition worked out at 4.92%.

With `COc1cc2c(cc1COc1ccccc1)CCN1Cc3cc(OC)c(OC)cc3CC21` (stereo not given), the inhibition was found to be 0.8%.

For `CCc1ccnc2c(N3CCCC3=O)cc(C(=O)N[C@@H](Cc3ccccc3)[C@H](O)CNC3CCOCC3)cc12`, the inhibition is 0.4%.

With `CCc1c(C)nc(-n2nc(C)cc2NC(=O)C2c3ccccc3Oc3ccccc32)[nH]c1=O`, the inhibition is -0.55%.

With `Cc1ccccc1C1CCN(C2CCC(NC(=O)C3=Cc4ccccc4OC3)CC2)CC1` (stereo not given), the inhibition stood at 4.94%.

In the case of `CCCNCc1ccc(-c2ccc(CN(CCOC)C(=O)CCC(=O)c3ccc(OC)c(F)c3)cc2)nc1`, the inhibition amounted to 3.36%.

On to `OC(c1ccc(Cl)cc1)(c1ccc(Cl)cc1)C(c1ccc(Cl)cc1)n1ccnc1` (stereo not given), for which the inhibition worked out at 4.21%.

Turning to `O=C(CCn1c2ccccc2c2ccccc21)NN=Cc1ccco1`, the inhibition was determined as 5.11%.

Consider `COc1ccccc1CCNc1nc(C)cc(N[C@@H](CC(C)C)C(=O)NCCc2ccccc2)n1`, for which the inhibition is 5.72%.

As for `CN(C(=O)/C=C/c1cc(C(F)(F)F)ccc1F)C1CCN(CCCCCNC(=O)/C=C/c2ccc(Cl)c(Cl)c2)CC1`, the inhibition turned out to be 3.45%.

As to `CCCNCc1ccc(-c2ccc(CN(CC3CCCO3)C(=O)C3CC(=O)c4ccccc43)cc2)nc1` (stereo not given), the inhibition was 3.74%.

`CCN(CCNc1nc(NCCc2cnc[nH]2)nc(N(CCC#N)Cc2ccccc2)n1)c1cccc(C)c1`: the inhibition was 12.8%.

Another test deals with Glucose transporter (Leishmania mexicana) (UniProt O61059). The test can be described thus: ST_JUDE_LEISH: Cytotoxicity at 2uM final concentration against transgenic Leishmania Mexicana promastigotes LmGT2 that are glucose transport deficient and complemented with the L. Mexicana glucose transporter 2. Activity is measured by DNA content using SYBR green in vitro. It is filed as functional.
Take `CC(=O)Nc1nc(C(=O)Nc2ccc(-c3ccc(-c4nc5cccc(C)c5[nH]4)cc3)cc2)cs1`: the inhibition amounted to 6.38%.

Take `COc1ccc2nccc([C@@H](O)CN3CCC(NC(=O)/C=C/c4ccc5[nH]c(=O)ccc5c4)CC3)c2c1`: the inhibition was found to be 2.05%.

Take `COc1ccc(CNC2CCCC2)cc1-c1ccc(S(=O)(=O)NCCN2CCCC2)s1`: the inhibition was determined as 3.68%.

In the case of `COc1ccc2[nH]ccc(=NN=Cc3ccccc3Cl)c2c1`, the inhibition worked out at 2.03%.

As for `CCCCCCCCNCC(O)c1cc(-c2ccc(Cl)cc2)nc2cc(C)ccc12` (stereo not given), the inhibition is -1.09%.

On to `CC1(C)NC(N)=NC(=N)N1OCCCc1cccc(C(F)(F)F)c1`, for which the inhibition is 1.25%.

Regarding `CC(=O)c1cccc2c(NC(=O)Nc3ccc4nccc(N5CCN(C)CC5)c4c3)cccc12`, the inhibition is 7.35%.

Turning to `CC(Cc1ccc(CN2CCN(Cc3ccccc3)CC2)cc1)NCC(O)c1cccc(C(F)(F)F)c1` (stereo not given), the inhibition is 5.25%.

As to `COc1ccc2nc3cc(Cl)ccc3c(NCCCN3CCNCC3)c2c1`, the inhibition is 2.39%.

As for `COc1ccc(NC(=O)[C@H](Cc2ccccc2)Nc2cc(C)nc(NCCN3CCCC3)n2)cc1`, the inhibition is 7.49%.

As for `CS(=O)(=O)N(c1ccccc1)c1cc(C(=O)N[C@@H](Cc2ccccc2)[C@H](O)CNC2CCCCC2)cc(N2CCCC2=O)c1`, the inhibition was 0.49%.

With `COc1ccc(NCCCNc2ccnc3ccccc23)cc1`, the inhibition came out at 1.73%.

In the case of `Fc1ccc2[nH]c(-c3cccc(-c4ccc(CN5CCN(c6cnccn6)CC5)cc4)c3)nc2c1`, the inhibition was 8.14%.

In the case of `CC(=O)N1N=C(c2ccc(Cl)cc2)Sc2c1nc(C1CCCCC1)n2C(C)=O`, the inhibition is -0.39%.

As to `CCN(CC)CCN(Cc1ccc(-c2ccc(C(F)(F)F)cc2)cc1)C(=O)Cn1c(CCc2cc(F)cc(F)c2F)nc(=O)c2ccccc21`, the inhibition is -0.7%.

Regarding `CC(=O)Nc1ccc(C(=O)Nc2ccc(-c3cccc(-c4nc5cc(C(F)(F)F)ccc5[nH]4)c3)cc2)cn1`, the inhibition is -0.11%.

For the compound `O=C(Nc1cccc(F)c1)N1CCC(CN2CCOC(c3ccccc3)(c3ccccc3)C2)CC1`, the inhibition worked out at 5%.

For `O=C(Nc1ccc(OC2CCN(Cc3ccccc3)C2)c(Cl)c1)c1ccsc1` (stereo not given), the inhibition came to 2.75%.

On to `Cc1cc(-c2ccc(S(=O)(=O)Nc3cc4c(cc3OC(C)C)CCN(C)CC4)cc2)ccc1Cl`, for which the inhibition was -2.35%.

For the compound `Cc1cc(O)c(-c2ccc(S(=O)(=O)c3ccc(Cl)cc3)cc2)c(C)n1`, the inhibition turned out to be 1.44%.

Consider `OC1CCCN(Cc2ccc(-c3ccc(-c4nc5cc(F)ccc5[nH]4)s3)cc2)C1` (stereo not given), for which the inhibition stood at 1.76%.

Take `COc1ccc(CNC2CCN(C)CC2)cc1-c1ccc(S(=O)(=O)NCCc2ccccn2)c(C)c1`: the inhibition was 1.53%.

With `O=C(NC1CCN(CC2(c3ccccc3)CCCC2)CC1)c1n[nH]cc1Cl`, the inhibition is -0.85%.

As for `CNc1nc(N/N=C/c2cc3c(cc2[N+](=O)[O-])OCO3)nc(Nc2cccc(C(F)(F)F)c2)n1`, the inhibition came to 2.16%.

In the case of `CCCC(=O)Nc1ccc(OCCCN(Cc2ccccc2OC(F)(F)F)c2ccc(C#N)c(C(F)(F)F)c2)cc1`, the inhibition came out at 5.47%.

For `Cn1nccc1C(=O)NCCNCc1cccc(-c2ccc(-c3nc4cc(C(F)(F)F)ccc4[nH]3)cc2)c1`, the inhibition is -2.04%.

Consider `CN1CCN(c2ccnc3cc4c(cc23)N(Cc2ccccc2)CC4)CC1`, for which the inhibition is 0.13%.

In the case of `CCCCc1cc(NCC)nc(Nc2ccc(F)cc2)n1`, the inhibition was 4.95%.

In the case of `COC(=O)Nc1cc(C(F)(F)F)ccc1N1CCC(CNS(=O)(=O)c2ccc(OC)cc2)CC1`, the inhibition was 6.14%.

On to `COc1cc2c(cc1COc1ccccc1)CCN1Cc3cc(OC)c(OC)cc3CC21` (stereo not given), for which the inhibition was -6.12%.

Take `CCc1ccnc2c(N3CCCC3=O)cc(C(=O)N[C@@H](Cc3ccccc3)[C@H](O)CNC3CCOCC3)cc12`: the inhibition stood at 0.64%.

`CCc1c(C)nc(-n2nc(C)cc2NC(=O)C2c3ccccc3Oc3ccccc32)[nH]c1=O`: the inhibition amounted to 3.35%.

With `Cc1ccccc1C1CCN(C2CCC(NC(=O)C3=Cc4ccccc4OC3)CC2)CC1` (stereo not given), the inhibition came to 4.67%.

Turning to `CCCNCc1ccc(-c2ccc(CN(CCOC)C(=O)CCC(=O)c3ccc(OC)c(F)c3)cc2)nc1`, the inhibition amounted to 1.5%.

`OC(c1ccc(Cl)cc1)(c1ccc(Cl)cc1)C(c1ccc(Cl)cc1)n1ccnc1` (stereo not given): the inhibition stood at 2.69%.

In the case of `O=C(CCn1c2ccccc2c2ccccc21)NN=Cc1ccco1`, the inhibition turned out to be 4.19%.

In the case of `COc1ccccc1CCNc1nc(C)cc(N[C@@H](CC(C)C)C(=O)NCCc2ccccc2)n1`, the inhibition is 2.57%.

In the case of `CN(C(=O)/C=C/c1cc(C(F)(F)F)ccc1F)C1CCN(CCCCCNC(=O)/C=C/c2ccc(Cl)c(Cl)c2)CC1`, the inhibition is 2.56%.

Turning to `CCCNCc1ccc(-c2ccc(CN(CC3CCCO3)C(=O)C3CC(=O)c4ccccc43)cc2)nc1` (stereo not given), the inhibition came to 3.19%.

`CCN(CCNc1nc(NCCc2cnc[nH]2)nc(N(CCC#N)Cc2ccccc2)n1)c1cccc(C)c1`: the inhibition was 6.78%.
